Design in all cases: species or system human, MV4-11 + K-562 + COLO205 + SK-N-BE2 + OVCAR-8
One test concerns AKT1. The settings on record: read-out: apparent Kd; compound concentrations:100 nM and 1000 nM (sheet 'Samples'); n = 1.
Another test relates to AKT2. Particulars: read-out: apparent Kd, n = 1.
The subject of the next test is AKT3. Particulars: read-out: apparent Kd; compound concentrations:100 nM and 1000 nM (sheet 'Samples'); n = 1.
In another test the test system is ATM. The settings on record: read-out: apparent Kd; compound concentrations:100 nM and 1000 nM (sheet 'Samples'); n = 1.
The next test concerns CAMK4. Particulars: read-out: apparent Kd; compound concentrations:100 nM and 1000 nM (sheet 'Samples'); n = 1.
A further test concerns JAK2. The settings on record: read-out: apparent Kd; compound concentrations:100 nM and 1000 nM (sheet 'Samples'); n = 1.
The subject of another test is MAP2K1. The settings on record: read-out: apparent Kd; compound concentrations:100 nM and 1000 nM (sheet 'Samples'); n = 1.
In a further test the test system is NQO1. The settings on record: read-out: apparent Kd, n = 1.
In the next test the test system is PRKCD. The settings on record: read-out: apparent Kd; compound concentrations:100 nM and 1000 nM (sheet 'Samples'); n = 1.
The next test relates to PRKCQ. Particulars: read-out: apparent Kd; compound concentrations: 100 nM and 1000 nM (sheet 'Samples'), CATDS: 0.49835750263786499; n = 1.
Another test deals with PRKCZ. The settings on record: read-out: apparent Kd; compound concentrations:100 nM and 1000 nM (sheet 'Samples'); n = 1.
The test system of the next test is RIOK2. The settings on record: read-out: apparent Kd; compound concentrations:100 nM and 1000 nM (sheet 'Samples'); n = 1.
A further test concerns TTN. Particulars: read-out: apparent Kd; compound concentrations:100 nM and 1000 nM (sheet 'Samples'); n = 1.
The next test deals with CDK6. Particulars: read-out: apparent Kd; compound concentrations: 100 nM and 1000 nM (sheet 'Samples'), CATDS: 0.111886140460168; n = 1.
The next test has as its system EGFR. Particulars: read-out: apparent Kd; compound concentrations: 100 nM and 1000 nM (sheet 'Samples'), CATDS: 0.20286097232099201; n = 1.
In the next test the test system is MAP2K2. The settings on record: read-out: apparent Kd; compound concentrations: 100 nM and 1000 nM (sheet 'Samples'), CATDS: 0.118156666202673; n = 1.
Another test has as its system PYGL. The settings on record: read-out: apparent Kd; compound concentrations: 100 nM and 1000 nM (sheet 'Samples'), CATDS: 0.12425140919606401; n = 1.
Another test relates to RIPK2. Particulars: read-out: apparent Kd; compound concentrations: 100 nM and 1000 nM (sheet 'Samples'), CATDS: 0.17953871866569099; n = 1.
The test system of a further test is AGK. Particulars: read-out: apparent Kd; compound concentrations: 100 nM and 1000 nM (sheet 'Samples'), CATDS: 0.48685778986675599; n = 1.
The next test concerns TP53RK. The settings on record: read-out: apparent Kd; compound concentrations: 100 nM and 1000 nM (sheet 'Samples'), CATDS: 0.51387141429952199; n = 1.
The mark [1] stands for this setting: compound concentrations:100 nM and 1000 nM (sheet 'Samples').

The structures appear in SMILES notation. Read-outs that look alike come from different tables or passages of the source.

In the case of `NCC1CCC(CNc2nc(NCc3ccccc3OC(F)(F)F)ncc2[N+](=O)[O-])CC1` (stereo not shown) [BIRZ0518XX], the potency estimated from few doses in the test with AKT1 was 1960 nM; in the test with AKT2 (setting [1]), 1970 nM; in the test on AKT3, 1210 nM; with ATM it was 249 nM; with CAMK4, 1110 nM; in the test on JAK2, 517 nM. Besides, the potency estimated from few doses in the test on MAP2K1 is 2280 nM; with NQO1 (setting [1]), 1290 nM; with PRKCD it was 648 nM; in the test with PRKCQ it was 40.3 nM; in the test on PRKCZ, 2020 nM; with RIOK2, 1910 nM. Also, in the test with TTN, the potency estimated from few doses is 1030 nM.
With `Cn1cncc1-c1ccc2ncnc(Nc3ccc(OCc4ccccc4)cc3)c2c1` [GW320571X], the potency estimated from few doses is 1180 nM in the test with AKT2 (compound concentrations: 100 nM and 1000 nM (sheet 'Samples'), CATDS: 0.134297871058083); 1880 nM in the test on CDK6; 545 nM with EGFR; 1610 nM in the test with MAP2K2; 676 nM in the test with NQO1 (compound concentrations: 100 nM and 1000 nM (sheet 'Samples'), CATDS: 0.17840078958021699); 1420 nM in the test on PYGL. Moreover, the potency estimated from few doses in the test with RIPK2 was 668 nM.
With `COC[C@@H](C)N[C@H]1CC[C@H](Nc2cc(-c3cccc(NCC4(C#N)CCOCC4)n3)c(Cl)cn2)CC1` [NVP-2], the potency estimated from few doses with AGK was 2370 nM; in the test on TP53RK it was 2130 nM.

(Values after PMC11062922 (Nature Chemical Biology, 2023).)
